# About 83,000 compounds went through this panel and 20% of them were active in at least one assay; those are over-represented in the sample as a whole.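 Step 1: grow cells in 96-well plates. Step 2: add test compound at a single concentration. Step 3: incubate 48 h. Step 4: record percent growth.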 Unmarked numbers belong to inactive results. Active and inactive are the calls of the source. The calls were made as follows: active = growth percent below 10; inactive = the rest.
# How the values were obtained:
# Test in all cases: NCI-60 one-dose screen, 48 h (100 = growth as untreated, 0 = no growth, -100 = all killed)
# Conditions in all cases: 10 µM unless noted
# SK-MEL-2 melanoma = tested on: SK-MEL-2 melanoma
# EKVX NSCLC = tested on: EKVX NSCLC
# SN12C renal = tested on: SN12C renal
# UO-31 renal = tested on: UO-31 renal
# TK-10 renal = tested on: TK-10 renal
# ACHN renal = tested on: ACHN renal
# CAKI-1 renal = tested on: CAKI-1 renal
# A498 renal = tested on: A498 renal
# CCRF-CEM leukemia = tested on: CCRF-CEM leukemia
# MOLT-4 leukemia = tested on: MOLT-4 leukemia
Compound,growth (SK-MEL-2 melanoma),growth (EKVX NSCLC),growth (SN12C renal),growth (UO-31 renal),growth (TK-10 renal),growth (ACHN renal),growth (CAKI-1 renal),growth (A498 renal),growth (CCRF-CEM leukemia),growth (MOLT-4 leukemia)
COc1ccc(/C=C(\C#N)n2nnc3ccc(Cl)cc32)cc1,62.9%,90%,52.4%,50.2%,77.6%,45.6%,46.3%,79.7%,45.5%,83.7%
O=C(COc1ccc(-c2nc3cc(Cl)c(Cl)cc3[nH]2)cc1)N=Nc1c(O)[nH]c2ccc(Cl)cc12,90.2%,96.8%,74.5%,94.4%,91.4%,71.8%,76.3%,91.3%,24.2%,47%
COC(=O)/C=C1/SC(=Nc2cccc(OC)c2)N(CCc2c[nH]c3ccc(O)cc23)C1=O,57.6%,66.9%,62.3%,55.7%,117%,71.8%,82.2%,64.9%,4.98% (active),-1.26% (active)
COc1ccc2[nH]c(C(=O)N3CCN(C(=O)OCc4ccc5c(Cl)cc(Cl)c(O)c5n4)CC3)cc2c1,-77.2% (active),-76.6% (active),-83.8% (active),-100% (active),-99.2% (active),-100% (active),-95.6% (active),-13.8% (active),-9.25% (active),-6.74% (active)
CCOC(=O)c1ccc2c(c1)nc(-c1ccccc1)n2C1CCCCC1,86.1%,83%,105%,84%,116%,112%,101%,97.8%,79.4%,85.5%
COCCn1cc(-c2nc(-c3cc4cccnc4[nH]3)cs2)c2cc(OC)ccc21,37.8%,16.9%,48.5%,10.9%,-4.75% (active),22.4%,34.4%,-0.329% (active),12.4%,26.6%
Cc1[nH]c(C(=O)Nc2ccccc2OC2CCNCC2)c(Cl)c1Cl,24.2%,43%,-53.2% (active),-75.8% (active),-3.07% (active),-19.2% (active),1.32% (active),67.6%,1.15% (active),4.46% (active)
O=C1NC(=O)C(Cc2ccc(OCc3ccc(-c4ccc(Cl)cc4Cl)cc3)cc2)S1 (stereo not given),49.8%,37.8%,59.5%,34.1%,72.9%,55.2%,32.7%,83.4%,42.2%,17%
C=C1C(=O)O[C@H]2[C@H]1CC/C(COC(=O)C(=O)c1cn(C)c3ccc(Cl)cc13)=C\CC[C@@]1(C)O[C@@H]21,-60.8% (active),-59.5% (active),-69% (active),-93.5% (active),-91.1% (active),-91.8% (active),-75.7% (active),-96.9% (active),-34.9% (active),-15.4% (active)
CCSc1oc(-c2ccccc2)nc1[P+](c1ccccc1)(c1ccccc1)c1ccccc1,-9.57% (active),11%,3.37% (active),-31.3% (active),24.1%,-5.44% (active),1.2% (active),-32.8% (active),11.1%,1.34% (active)
O=C(c1ccccc1)c1ccc(C2CCCCC2)cc1,110%,81.9%,90.7%,98.2%,81.5%,97.1%,82.2%,77.9%,96.2%,104%
COc1ccc(/C=C(\C#N)n2nnc3cc(F)c(F)cc32)cc1,50.9%,51.9%,58.9%,52.8%,72.4%,55.4%,54.4%,76.2%,24.3%,22.4%
C[C@@H](CO)[C@@H]1CCC=C2CC[C@]3(C)[C@H](CC[C@@H]4[C@@]5(C)CCCNC(C)(C)[C@@H]5CC[C@]43C)[C@H]21,52.1%,94.5%,67.3%,79.7%,82%,87.2%,47%,76.6%,26.2%,10.3%
Cc1nc2sc(C(=O)Nc3cccc4ccccc34)c(N)c2cc1C(O)c1ccccc1 (stereo not given),25.3%,39.4%,12.7%,33.4%,52.6%,24.4%,29.5%,-13.7% (active),6.95% (active),6.27% (active)
COC1=CC(c2ccc[nH]2)=N/C1=C\c1[nH]c(C)c(C(=O)OC(C)C)c1C,-61.6% (active),-41.9% (active),-2.47% (active),-87.5% (active),3.42% (active),-82.9% (active),-32.4% (active),-37.8% (active),13.5%,-5.6% (active)
O=S(=O)(c1ccccc1)n1cc2c(c1)-c1nc(Nc3ncccn3)sc1CC2,65.2%,72.4%,57.2%,41.3%,64.3%,22.9%,66.8%,43.7%,73.1%,83.7%
Cc1[nH]c(C(=O)Nc2ccc(C(=O)N3CCN(c4cc5c(cc4F)c(=O)c(C(=O)O)cn5C4CC4)CC3)cc2OC(C)C)c(Cl)c1Cl,105%,80.5%,31.2%,56.2%,82.7%,67.9%,74.8%,55.6%,53%,93.3%
O=c1[nH]c(-c2ccccc2)nc2sc3cc(O)ccc3c12,103%,66.4%,89.1%,55.9%,99.9%,76.2%,68.9%,79.3%,73.1%,66.9%
CCC(C)N(CCNc1cc(OC)cc2cccnc12)CC(C)C (stereo not given),110%,95.5%,101%,67.2%,101%,85.6%,94.1%,92.8%,90.9%,87.4%
COc1ccc(OC)c(-c2nc(SCC(=O)c3ccc(C#N)cc3)[nH]c(=O)c2C#N)c1,104%,105%,107%,76.9%,103%,97.7%,96.8%,106%,106%,103%
O=C(O)c1cn(C2CC2)c2cc(N3CCN(C(=O)N(c4ccccc4)c4nc(-c5ccccc5)cs4)CC3)c(F)cc2c1=O,-18.3% (active),16.9%,1.06% (active),5.23% (active),38.3%,-79.1% (active),6.68% (active),3.2% (active),10.9%,2.43% (active)

Compound,growth (SK-MEL-2 melanoma),growth (EKVX NSCLC),growth (SN12C renal),growth (UO-31 renal),growth (TK-10 renal),growth (ACHN renal),growth (CAKI-1 renal),growth (A498 renal),growth (CCRF-CEM leukemia),growth (MOLT-4 leukemia)
COc1cc(OC)c(NC(=O)c2cc3ccccc3cc2O)cc1Cl,15.4%,38.4%,28.1%,-10.7% (active),32.8%,22.7%,6.59% (active),18.8%,26.9%,26.9%
Nc1ncnc2c1c(-c1cccc(Cl)c1)nn2CC(=O)N1CCOCC1,106%,104%,100%,80.7%,97%,95.6%,91.8%,118%,102%,110%
COc1ccc(/C=N/C2=C(C#N)C(c3ccccc3)c3ccc4ccccc4c3O2)cc1 (stereo not given),49.4%,42.9%,38%,29.6%,59.7%,35.4%,28%,19.3%,9.58% (active),19.2%
N=C(N)c1ccc(-c2ccc(-c3ccccc3)o2)cc1,-86.6% (active),-18.1% (active),-39.5% (active),-82.2% (active),-77.4% (active),-65.9% (active),-1.49% (active),-21.9% (active),-39.4% (active),-56.2% (active)
O=C(/C=C/c1cccc(Cl)c1)c1ccc(Nc2nc(Nc3ccc(F)cc3)nc(Nc3ccc(Cl)cc3)n2)cc1,72.2%,139%,136%,94.6%,127%,116%,112%,124%,103%,94%
C#CCOc1ccc2ncnc(Nc3ccc(NC(=O)C=C)cc3)c2c1,-0.222% (active),2.42% (active),1.14% (active),-26.4% (active),-62.7% (active),-96.6% (active),24.3%,74.1%,-39.5% (active),-34.7% (active)
CCc1ccc(CCCC(=O)O)cc1,103%,96.3%,93.7%,92.1%,99.9%,101%,94%,95%,104%,98.8%
CC1(C)CC(=O)C2=C(C1)N(c1ccc(OC(F)(F)F)cc1)C(N)=C(C#N)C2c1ccc(Br)cc1F (stereo not given),88.6%,82%,58.7%,70.3%,119%,41.1%,50.3%,31.4%,85.6%,63%
Cc1cc(=O)oc2cc(OCc3nn4c(Nc5nc6ccccc6s5)c(-c5ccccc5)nc4s3)ccc12,108%,88.4%,91.4%,83.6%,128%,100%,79.5%,91.1%,40.7%,97.5%
CCN1C(=O)N(CC)C2C1NN=c1s/c(=C\c3ccccc3F)c(=O)n12 (stereo not given),37.2%,53%,23.9%,40.4%,70.3%,27.5%,17.4%,3.4% (active),8.85% (active),10.2%
Nc1c(C(=O)Nc2ccccc2F)sc2nc3c(cc12)CCCC3,43.7%,41.2%,40%,46.9%,60.9%,50.7%,57.4%,-0.37% (active),22.5%,27%
O=C(CN1C(=O)NC2NC(=O)NC21)N/N=C/c1ccccc1[N+](=O)[O-] (stereo not given),114%,103%,105%,87.8%,116%,103%,90.1%,104%,107%,103%
CCO/C=N/C1=C(C#N)C(c2ccc(Cl)cc2)c2sc3c(F)cccc3c2O1 (stereo not given),14.2%,75.7%,79.7%,66%,88.1%,92.3%,41.3%,56.5%,38.1%,71.5%
Cn1ccc(=O)c(C(=O)Nc2nsc3ccc([N+](=O)[O-])cc23)c1,55.7%,81.7%,75.3%,28.1%,50%,32.6%,6.88% (active),31.9%,82.7%,83.4%
NC(Cc1ccc(O)c([N+](=O)[O-])c1)C(=O)O (stereo not given),109%,111%,95.7%,88.2%,94.4%,99.2%,93.9%,105%,88.7%,96%
COc1cc2ncnc(Nc3ccc(S(=O)(=O)Nc4cc(C)on4)cc3)c2cc1OCCCN1CCN(c2ccc(F)cc2)CC1,113%,109%,100%,77.5%,115%,97.4%,87.7%,91.9%,103%,102%
COCCOc1cc2ncnc(N3CCN(c4ncc(S(=O)(=O)N5CCCCC5)cn4)CC3)c2cc1OCCOC,105%,104%,104%,78.1%,106%,115%,101%,92.1%,84.5%,91.9%
CSc1nc2ncc([N+](=O)[O-])c(=O)n2[nH]1,107%,100%,108%,87.5%,97.8%,103%,92.8%,88.3%,99.6%,129%
CCOC(=O)NC(C)C,114%,105%,100%,81.5%,115%,100%,98.2%,117%,110%,82.9%
N#Cc1nc(-c2ccc(Cl)cc2)oc1S(=O)(=O)N1CCN(c2ccc(F)cc2)CC1,87.9%,111%,92.2%,81.3%,100%,102%,107%,78.6%,3.82% (active),3.45% (active)
O=C1C(=O)N(Cc2ccc(-c3ccccc3)cc2)c2ccc(OC(F)(F)F)cc21,69.7%,94.3%,21.2%,45.5%,63.9%,41.7%,31.7%,84.8%,9.7% (active),30%

# Reference: PubChem BioAssay (NCI)
